Measurements from paper PMC11062922 (Nature Chemical Biology, 2023).
Like-named read-outs stand apart in the source and are kept apart here.

Legend:
AAK1 = system: AAK1; set-up: species or system human, MV4-11 + K-562 + COLO205 + SK-N-BE2 + OVCAR-8; conditions: read-out: apparent Kd, compound concentrations: 100 nM and 1000 nM (sheet 'Samples'), n = 1
BMP2K = system: BMP2K; set-up: species or system human, MV4-11 + K-562 + COLO205 + SK-N-BE2 + OVCAR-8; conditions: read-out: apparent Kd, compound concentrations: 100 nM and 1000 nM (sheet 'Samples'), n = 1
CLK1 = system: CLK1; set-up: species or system human, MV4-11 + K-562 + COLO205 + SK-N-BE2 + OVCAR-8; conditions: read-out: apparent Kd, compound concentrations: 100 nM and 1000 nM (sheet 'Samples'), n = 1
CLK4 = system: CLK4; set-up: species or system human, MV4-11 + K-562 + COLO205 + SK-N-BE2 + OVCAR-8; conditions: read-out: apparent Kd, compound concentrations: 100 nM and 1000 nM (sheet 'Samples'), n = 1
CSNK2A1;CSNK2A3 = system: CSNK2A1;CSNK2A3; set-up: species or system human, MV4-11 + K-562 + COLO205 + SK-N-BE2 + OVCAR-8; conditions: read-out: apparent Kd, compound concentrations: 100 nM and 1000 nM (sheet 'Samples'), n = 1
CSNK2A2 = system: CSNK2A2; set-up: species or system human, MV4-11 + K-562 + COLO205 + SK-N-BE2 + OVCAR-8; conditions: read-out: apparent Kd, compound concentrations: 100 nM and 1000 nM (sheet 'Samples'), n = 1
FLT4 = system: FLT4; set-up: species or system human, MV4-11 + K-562 + COLO205 + SK-N-BE2 + OVCAR-8; conditions: read-out: apparent Kd, compound concentrations: 100 nM and 1000 nM (sheet 'Samples'), n = 1
GAK = system: GAK; set-up: species or system human, MV4-11 + K-562 + COLO205 + SK-N-BE2 + OVCAR-8; conditions: read-out: apparent Kd, compound concentrations: 100 nM and 1000 nM (sheet 'Samples'), n = 1
GSK3A = system: GSK3A; set-up: species or system human, MV4-11 + K-562 + COLO205 + SK-N-BE2 + OVCAR-8; conditions: read-out: apparent Kd, compound concentrations: 100 nM and 1000 nM (sheet 'Samples'), n = 1
GSK3B = system: GSK3B; set-up: species or system human, MV4-11 + K-562 + COLO205 + SK-N-BE2 + OVCAR-8; conditions: read-out: apparent Kd, compound concentrations: 100 nM and 1000 nM (sheet 'Samples'), n = 1
MELK = system: MELK; set-up: species or system human, MV4-11 + K-562 + COLO205 + SK-N-BE2 + OVCAR-8; conditions: read-out: apparent Kd, compound concentrations: 100 nM and 1000 nM (sheet 'Samples'), n = 1
NUAK1 = system: NUAK1; set-up: species or system human, MV4-11 + K-562 + COLO205 + SK-N-BE2 + OVCAR-8; conditions: read-out: apparent Kd, compound concentrations: 100 nM and 1000 nM (sheet 'Samples'), n = 1
PAK4 = system: PAK4; set-up: species or system human, MV4-11 + K-562 + COLO205 + SK-N-BE2 + OVCAR-8; conditions: read-out: apparent Kd, compound concentrations: 100 nM and 1000 nM (sheet 'Samples'), n = 1
PRKAG1 = system: PRKAG1; set-up: species or system human, MV4-11 + K-562 + COLO205 + SK-N-BE2 + OVCAR-8; conditions: read-out: apparent Kd, compound concentrations: 100 nM and 1000 nM (sheet 'Samples'), n = 1
Q6ZSR9 = Q6ZSR9 (human, UniProt Q6ZSR9); set-up: species or system MV4-11 + K-562 + COLO205 + SK-N-BE2 + OVCAR-8; conditions: read-out: apparent Kd, compound concentrations: 100 nM and 1000 nM (sheet 'Samples'), n = 1
Sequence of Q6ZSR9 (Q6ZSR9 whole entry, looked up): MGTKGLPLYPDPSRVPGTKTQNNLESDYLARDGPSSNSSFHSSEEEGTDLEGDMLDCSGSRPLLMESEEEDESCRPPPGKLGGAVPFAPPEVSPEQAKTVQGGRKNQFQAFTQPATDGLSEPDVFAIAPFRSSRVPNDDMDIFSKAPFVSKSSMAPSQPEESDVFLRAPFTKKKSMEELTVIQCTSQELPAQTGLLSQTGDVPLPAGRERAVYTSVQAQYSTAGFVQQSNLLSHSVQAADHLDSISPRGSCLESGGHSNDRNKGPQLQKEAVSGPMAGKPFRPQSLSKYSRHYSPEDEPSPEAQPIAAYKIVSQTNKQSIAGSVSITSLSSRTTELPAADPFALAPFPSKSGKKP

RET = system: RET; set-up: species or system human, MV4-11 + K-562 + COLO205 + SK-N-BE2 + OVCAR-8; conditions: read-out: apparent Kd, compound concentrations: 100 nM and 1000 nM (sheet 'Samples'), n = 1
SIK2 = system: SIK2; set-up: species or system human, MV4-11 + K-562 + COLO205 + SK-N-BE2 + OVCAR-8; conditions: read-out: apparent Kd, compound concentrations: 100 nM and 1000 nM (sheet 'Samples'), n = 1
PKN3 [1] = system: PKN3; set-up: species or system human, MV4-11 + K-562 + COLO205 + SK-N-BE2 + OVCAR-8; conditions: read-out: apparent Kd, compound concentrations: 100 nM and 1000 nM (sheet 'Samples'), n = 1;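 for IC50: NanoBRET target engagement in HEK293T cells transiently expressing full-length PKN3 with C-terminal NanoLuc, displacement of fluorescent tracer K5 (500 nM), BRET read after 2 h equilibration at 37 °C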
PKN3 [2] = conditions: hek293t cells
PKN1 = system: PKN1; set-up: species or system human, MV4-11 + K-562 + COLO205 + SK-N-BE2 + OVCAR-8; conditions: read-out: apparent Kd; compound concentrations: 100 nM and 1000 nM (sheet 'Samples'), CATDS: 9.0371010763674806E-3; n = 1

`COc1ccc(Nc2ncc(C#N)c(Nc3ccccc3C(N)=O)n2)cc1N1CCN(C)CC1.Cl` [GSK1558669A] was tested, and the potency estimated from few doses (AAK1; CATDS: 1.0489274011292E-2) was 0.164 µM, the potency estimated from few doses (BMP2K; CATDS: 9.7460630022759408E-3) was 0.204 µM and the potency estimated from few doses (CLK1; CATDS: 1.6853937375741E-2) was 0.052 µM. The potency estimated from few doses (CLK4; CATDS: 1.78351826711012E-2) was 0.0464 µM, the potency estimated from few doses (CSNK2A1;CSNK2A3; CATDS: 3.32003717220812E-2) was 0.0157 µM and the potency estimated from few doses (CSNK2A2; CATDS: 5.84237607609163E-2) was 0.00702 µM. The potency estimated from few doses (FLT4; CATDS: 6.1594984322683802E-2) was 0.00655 µM, the potency estimated from few doses (GAK; CATDS: 7.1387437274862903E-3) was 0.65 µM and the potency estimated from few doses (GSK3A; CATDS: 2.2002232250464899E-2) was 0.0311 µM. For the same compound, the potency estimated from few doses (GSK3B; CATDS: 2.1185466534455601E-2) was 0.0333 µM, the potency estimated from few doses (MELK; CATDS: 6.9590061702447499E-3) was 0.733 µM and the potency estimated from few doses (NUAK1; CATDS: 1.9495800971078701E-2) was 0.039 µM. It also gave a potency estimated from few doses (PAK4; CATDS: 1.03985583586522E-2) of 0.168 µM, a potency estimated from few doses (PRKAG1; CATDS: 1.48267658268137E-2) of 0.0685 µM and a potency estimated from few doses (Q6ZSR9; CATDS: 1.17172228407674E-2) of 0.121 µM. It also gave a potency estimated from few doses (RET; CATDS: 1.6777420038619099E-2) of 0.0525 µM and a potency estimated from few doses (SIK2; CATDS: 3.5509703257123403E-2) of 0.0141 µM.

`CCn1c(-c2nonc2N)nc2c(C#CC(C)(C)O)nc(OC[C@@H](N)c3ccccc3)cc21` [GSK938890A] gave a potency estimated from few doses (GSK3A; CATDS: 6.6915182583243901E-2) of 0.404 µM, a potency estimated from few doses (GSK3B; CATDS: 6.5310864553074097E-2) of 0.446 µM and a potency estimated from few doses (PAK4; CATDS: 0.107853549418886) of 0.0883 µM. It also gave a potency estimated from few doses (PKN3 [1]; CATDS: 0.20749541918588199) of 0.0236 µM, an IC50 (PKN3 [2]; read-out: Average, SD, n = 4) of 0.0978 µM and an IC50 (PKN3 [2]; read-out: Rep 1) of 0.31 µM. For the same compound, the IC50 (PKN3 [2]; read-out: Rep 2) was 0.0312 µM, the IC50 (PKN3 [2]; read-out: Rep 3) was 0.0281 µM and the IC50 (PKN3 [2]; read-out: Rep 4) was 0.0223 µM.

`O=C1N=C(NCCc2ccc(Cl)cc2)S/C1=C\c1ccc2ncccc2c1` [RO4498479-000] showed a potency estimated from few doses (AAK1; CATDS: 1.47357709485617E-2) of 0.257 µM, a potency estimated from few doses (BMP2K; CATDS: 1.0596911535971001E-2) of 0.487 µM and a potency estimated from few doses (CLK1; CATDS: 2.3801432407155699E-2) of 0.123 µM. For the same compound, the potency estimated from few doses (CLK4; CATDS: 1.10234043350519E-2) was 0.447 µM, the potency estimated from few doses (CSNK2A1;CSNK2A3; CATDS: 1.63252209283915E-2) was 0.216 µM and the potency estimated from few doses (CSNK2A2; CATDS: 1.5998355653452E-2) was 0.224 µM. It also gave a potency estimated from few doses (FLT4; CATDS: 1.0631245795833501E-2) of 0.483 µM, a potency estimated from few doses (GAK; CATDS: 1.9710228455472299E-2) of 0.161 µM and a potency estimated from few doses (GSK3A; CATDS: 2.3758867869594399E-2) of 0.123 µM. It also gave a potency estimated from few doses (GSK3B; CATDS: 1.7085262625281698E-2) of 0.201 µM, a potency estimated from few doses (MELK; CATDS: 8.0269577096188198E-3) of 1 µM and a potency estimated from few doses (NUAK1; CATDS: 8.4437303302316406E-3) of 0.86 µM. It also gave a potency estimated from few doses (PAK4; CATDS: 1.2005445098745401E-2) of 0.375 µM, a potency estimated from few doses (PKN1) of 0.713 µM and a potency estimated from few doses (PKN3 [1]; CATDS: 1.12150497096419E-2) of 0.431 µM. It also gave a potency estimated from few doses (PRKAG1; CATDS: 1.32160889121976E-2) of 0.312 µM, a potency estimated from few doses (Q6ZSR9; CATDS: 1.3986845405836199E-2) of 0.282 µM and a potency estimated from few doses (RET; CATDS: 1.4080551975431E-2) of 0.278 µM. It also gave a potency estimated from few doses (SIK2; CATDS: 1.14849273453617E-2) of 0.41 µM.
